According to publication PMC12864922, “TDP-43 directly inhibits mRNA accumulation in neurites through modulation of mRNA stability”:
Whole data set: some 9,900 sequences, median “r (bound/input frequency ratio)” near 0.7, cut for the highest 2% near 6.5. The list comes from a sample in which the highest values are over-represented; it also holds similar and randomly drawn sequences.

B1: ENSMUSG00000043670.167|Diras1 (ssRNA)
RNA: GGGAGUUCUACAGUCCGACGAUCGCUUCGAUAUCCGCAUGCUAGGUUUGGGGUGCUGAGGGUGGGGUGCCCAGCUGAGAGUCUAUCAGCAAAGUCCCUGUGUGCGGUGAUAGGACUAGUGGCUGCUGCCCUAGGGCUCUGACAGAAUCUGAGCCUCUUUGCUGGUCAUGUGUACUCUGGAGACUGUCCCCCAUGUCUGCCCUGAGUUACGGAGCCCCUGUGGUAUCUGCGAGACUGUCCAGGAGACUUGAGUGGCUCCUGGGCCUGUGUCCCACCCAGAUGAGGGUGACUUAGAAUUCUGUGUCUCUUGCGGUCGCACUAGUGUGGAAUUCUCGGGUGUCAAGG
B2: ENSMUSG00000042529.74|Kcnj12 (ssRNA)
RNA: GGGAGUUCUACAGUCCGACGAUCGCUUCGAUAUCCGCAUGCUAACUUGGGCAAGACUGUUUACAAACAAAAACAAACAAACAAACAAUCAAAAAAAAAACCCACCCCACAAAACACAAGAAAACAUUAACAGGUGGUUCAAUUUUUAAAAUUCCUGGUGUGGGGACAGUUGGAAUUCUACUCAGCGCUGCCAGGCAAGCAGCUGGACGGAGAACCCUGAGGGUUCUCAGAGGUCUGUUUUCUCCCUCACGUGGGCCAGGGCCUUAAGCGAGUUGUCAUGCUUAAGGAUGAAUCAGGCUGCUUGCUCUUGCGGUCGCACUAGUGUGGAAUUCUCGGGUGUCAAGG
B3: ENSMUSG00000032194.238|Kank2 (ssRNA)
RNA: GGGAGUUCUACAGUCCGACGAUCGCUUCGAUAUCCGCAUGCUAAAACCUCAGCAGGGCAGCAUUGAGACUCAUGGACUAAAGGAAAGUGUUCACUCUUCUAGACAAGUGGGUCUCUUGGUUUGAUGGAGUCUUACUCCGCUUGAGUUUUGUAGAAGGGGUUUGUCUAAGGCAUAGAGGCUUGGUUGGCAUAAGAAAAUAAGAUGGACAGAUGGAUGGGUGGAUGGAUGGAUGGCUGAUUGAGUGGGUGGGUGGGUGGAUGGAUGCAUAAAUGAAUAGAUGGAUGGAUGAAUGAACAGAUAGAUCUCUUGCGGUCGCACUAGUGUGGAAUUCUCGGGUGUCAAGG
B4: ENSMUSG00000028439.2|Fam219a|50:54;256:260 (ssRNA)
RNA: GGGAGUUCUACAGUCCGACGAUCGCUUCGAUAUCCGCAUGCUAGACGAGGACCUAGAUCUCAUCCCCCCCAAGUCUGUGAACCCCACCUGCAACACAUGUCAGGCCACUUCCUCCACCGCCUGCCACAUUCAGUAGUGGGCGGGGUCGCCGCGGUGCACGGGGCGCUGACCUGGGCCCGGUGGGAUGCAGCAGGAGAGACCCCUACCCUGCUGGUCCACUGGUCCCCAGCCCCGCGCCUCUUAGAGCCGCCAACCUCGUAACAGUCAUUGCUUCCUCCUAUGGUAGGACGUGUACCUCACACACUCUUGCGGUCGCACUAGUGUGGAAUUCUCGGGUGUCAAGG
B5: ENSMUSG00000058297.541|Spock2|207:211 (ssRNA)
RNA: GGGAGUUCUACAGUCCGACGAUCGCUUCGAUAUCCGCAUGCUAUUUUGAUAUCGGCUCCCCAAAGCCCAAGCCCACAGCCCUAGGAGAGAACCAGGGGCCCAUCUUUGACACCUGGGCCAUCACGAGCCCUCCCGCCUGCAGUUGUCCUAGGGAAAGACCUGGGGGUGCAAAAGGAGAUUCAAGACAUCCGUACCAAGUCAGGCAGAGCUACCCGCUUCUCAGCCCGUGUCCCACUUAAAACCGUCCGAACACAAAUCACUGAGCUUAGAGUUAAACAUUGUGGUCAAGUGCUUGGGUUCCGUCUCUUGCGGUCGCACUAGUGUGGAAUUCUCGGGUGUCAAGG
B6: ENSMUSG00000058297.519|Spock2 (ssRNA)
RNA: GGGAGUUCUACAGUCCGACGAUCGCUUCGAUAUCCGCAUGCUACACAGGAGUCGUGACCACGUGUGAUGGGUGGGCACAGGUCUGCCUUGCUCCAGCCCCCUCCCUUGGUUUCUGUUGGUACCCAUUUGGCUUUUAUCUGCUUUCUGCUUCACCACUAAGUGCGUAGGUGGGGUCUUUUGAUAUCGGCUCCCCAAAGCCCAAGCCCACAGCCCUAGGAGAGAACCAGGGGCCCAUCUUUGACACCUGGGCCAUCACGAGCCCUCCCGCCUGCAGUUGUCCUAGGGAAAGACCUGGGGGUGCAACUCUUGCGGUCGCACUAGUGUGGAAUUCUCGGGUGUCAAGG
B7: ENSMUSG00000061578.447|Ksr2 (ssRNA)
RNA: GGGAGUUCUACAGUCCGACGAUCGCUUCGAUAUCCGCAUGCUAUUUCAGAGGGGAUAGUUCCUUCUAACCUUGUACUGGGACAUCAUCUAUGUCCCCAUCCCCAGAGCUGAAUUAGAGACACCAAGUAGCCUCUUGGGUUGUUUUGUGGGGUGUUCCCCUUGCUGGUCAAAGGAGUGGAAAGCCACCUUGCUGUAAAUGCUCUUGUUUUCUGUAGCAAUCUUGAACUCUUUUUUUUUUUUGUUCGUUUGUUUGUUUGUUUGUUUGUUUGUUUUUUCAAGACAGGGUUUUUCUGUAUAGCCCUGCUCUUGCGGUCGCACUAGUGUGGAAUUCUCGGGUGUCAAGG
B8: ENSMUSG00000031028.308|Tub (ssRNA)
RNA: GGGAGUUCUACAGUCCGACGAUCGCUUCGAUAUCCGCAUGCUAGAACCCUCAGCGAGGUAGCCUUUGUUUACAGUCUAGUUUCUAGAGGGCAGUAGGACUUCCAUGCUGGGGCUGGCCUAUCUCCUGAUGAAAGAUUACAGUGCCAUCUCCUUCCCAUAGUUCUGUGUCUGCCCUCCCUCCCUGACUUUAUAGGGAGAAAUCUCCUGACAUUAGAGGUGAUAGAAACCAGAGCUUUAGUCUAGUCAGGCUGUUUCUCUGGGUUGACAAGUUUAAGGUUGAACAGGCUGAUUUCUGGAAUCUCACUCUUGCGGUCGCACUAGUGUGGAAUUCUCGGGUGUCAAGG
B9: ENSMUSG00000029028.135|Lrrc47 (ssRNA)
RNA: GGGAGUUCUACAGUCCGACGAUCGCUUCGAUAUCCGCAUGCUAAGGCAUUCUAUUGAACAGUAUUUAUUUUUCUACAACAUGUUAAUAGAAUUUUUUUUUAAAUCAGCUGUGCAUAGACAGUUGAGAACAUCAUGUUGUGAGUGUAAUCUUCUUAGAGCUUGUUUCCAGGCACCGUGCUGCCGCCAUGCUCCCAGGGCAGCAUCUGCCUUCCACGGCUGUGCUUGGAACUGUAGUGCUGGUCGUUGUUGGCACAUCUGCGCCUUGGCCAAGGAAGUUAUCUAUGUCCGUGUAGUCCUUUGUAGCUCUUGCGGUCGCACUAGUGUGGAAUUCUCGGGUGUCAAGG
B10: ENSMUSG00000031028.662|Tub (ssRNA)
RNA: GGGAGUUCUACAGUCCGACGAUCGCUUCGAUAUCCGCAUGCUACUGGACCCCAUACUGGUGACCAGCUUGGUGAGGACAGGCAAAAUUUCUCUAGCUGAGAGCACACUUAGCCAGUUUUCACGCCUAGAACAUAUAUGUCGAUUUGCACAUGAUUGUCUUUUCCUAUUUUGGAGUGGUCAGACAUUUUAUUUUUGUUCAAAAUUAUCUGGAGUUUUAGACAAACUUGCAAAACUGUGCUUUUAUUAAGUGACUUUUUGAAUAAACUUUUUGGUAUUCUGAAGCAAAUGUAUUUAUUUAUUGGUCUCUUGCGGUCGCACUAGUGUGGAAUUCUCGGGUGUCAAGG
B11: ENSMUSG00000028439.182|Fam219a (ssRNA)
RNA: GGGAGUUCUACAGUCCGACGAUCGCUUCGAUAUCCGCAUGCUAUGUGUGUGUGCGUGUGCGUGUGUGUAUGUGUGUGCGUGUGUGUGUGUGUGUGUUGUACCCGAGUGUGUGUUGAGCCUAUCUGUCCAGGGAACCAGAUUGGUGUCCGAGAUGAGGAAAUGGCUGUGGCCUGGGAAAUCAGUGAGAGGCCGCUUGGGAAUGAGAAUGCAGUGGACUGAAAGCACAGCCUGGCCAUCUGGAACCUGGGUUCUGGUCCCAGCCUCGGCAUUCUCCCUGAGCUCCUAAGCAAUUCCCAGGCUUCUCUCUUGCGGUCGCACUAGUGUGGAAUUCUCGGGUGUCAAGG
B12: ENSMUSG00000028439.183|Fam219a|6:10;12:28;30:47;57:64 (ssRNA)
RNA: GGGAGUUCUACAGUCCGACGAUCGCUUCGAUAUCCGCAUGCUAUGUGCCACACCCACACACAUACACACACCCACACACACACACACACAUGUACCCGACACACACAUGAGCCUAUCUGUCCAGGGAACCAGAUUGGUGUCCGAGAUGAGGAAAUGGCUGUGGCCUGGGAAAUCAGUGAGAGGCCGCUUGGGAAUGAGAAUGCAGUGGACUGAAAGCACAGCCUGGCCAUCUGGAACCUGGGUUCUGGUCCCAGCCUCGGCAUUCUCCCUGAGCUCCUAAGCAAUUCCCAGGCUUCUCUAGGGCUCUUGCGGUCGCACUAGUGUGGAAUUCUCGGGUGUCAAGG
B13: ENSMUSG00000028439.181|Fam219a|7:16;18:22;24:40;42:59;69:76 (ssRNA)
RNA: GGGAGUUCUACAGUCCGACGAUCGCUUCGAUAUCCGCAUGCUAUGUGCCACACACACACCCACACCCACACACAUACACACACCCACACACACACACACACAUGUACCCGACACACACAUGAGCCUAUCUGUCCAGGGAACCAGAUUGGUGUCCGAGAUGAGGAAAUGGCUGUGGCCUGGGAAAUCAGUGAGAGGCCGCUUGGGAAUGAGAAUGCAGUGGACUGAAAGCACAGCCUGGCCAUCUGGAACCUGGGUUCUGGUCCCAGCCUCGGCAUUCUCCCUGAGCUCCUAAGCAAUUCCCAGCUCUUGCGGUCGCACUAGUGUGGAAUUCUCGGGUGUCAAGG
B14: ENSMUSG00000028439.183|Fam219a (ssRNA)
RNA: GGGAGUUCUACAGUCCGACGAUCGCUUCGAUAUCCGCAUGCUAUGUGCGUGUGCGUGUGUGUAUGUGUGUGCGUGUGUGUGUGUGUGUGUUGUACCCGAGUGUGUGUUGAGCCUAUCUGUCCAGGGAACCAGAUUGGUGUCCGAGAUGAGGAAAUGGCUGUGGCCUGGGAAAUCAGUGAGAGGCCGCUUGGGAAUGAGAAUGCAGUGGACUGAAAGCACAGCCUGGCCAUCUGGAACCUGGGUUCUGGUCCCAGCCUCGGCAUUCUCCCUGAGCUCCUAAGCAAUUCCCAGGCUUCUCUAGGGCUCUUGCGGUCGCACUAGUGUGGAAUUCUCGGGUGUCAAGG
B15: ENSMUSG00000028439.181|Fam219a (ssRNA)
RNA: GGGAGUUCUACAGUCCGACGAUCGCUUCGAUAUCCGCAUGCUAUGUGCCUGUGUGUGUGCGUGUGCGUGUGUGUAUGUGUGUGCGUGUGUGUGUGUGUGUGUUGUACCCGAGUGUGUGUUGAGCCUAUCUGUCCAGGGAACCAGAUUGGUGUCCGAGAUGAGGAAAUGGCUGUGGCCUGGGAAAUCAGUGAGAGGCCGCUUGGGAAUGAGAAUGCAGUGGACUGAAAGCACAGCCUGGCCAUCUGGAACCUGGGUUCUGGUCCCAGCCUCGGCAUUCUCCCUGAGCUCCUAAGCAAUUCCCAGCUCUUGCGGUCGCACUAGUGUGGAAUUCUCGGGUGUCAAGG
B16: ENSMUSG00000028439.182|Fam219a|1:10;12:16;18:34;36:53;63:70 (ssRNA)
RNA: GGGAGUUCUACAGUCCGACGAUCGCUUCGAUAUCCGCAUGCUAACACACACACCCACACCCACACACAUACACACACCCACACACACACACACACAUGUACCCGACACACACAUGAGCCUAUCUGUCCAGGGAACCAGAUUGGUGUCCGAGAUGAGGAAAUGGCUGUGGCCUGGGAAAUCAGUGAGAGGCCGCUUGGGAAUGAGAAUGCAGUGGACUGAAAGCACAGCCUGGCCAUCUGGAACCUGGGUUCUGGUCCCAGCCUCGGCAUUCUCCCUGAGCUCCUAAGCAAUUCCCAGGCUUCUCUCUUGCGGUCGCACUAGUGUGGAAUUCUCGGGUGUCAAGG

Molecular target: TDP-43 (Homo sapiens, UniProt Q13148 1-414)
Assay: RNA Bind-n-Seq with designed 260-mer pool; 25 mM Tris-HCl, 150 mM KCl, 3 mM MgCl2, BSA (printed 500 mg/mL), 20 units/mL SUPERase IN; pH not stated; 500 nM RNA pool, 1 h, 4 C; TDP-43 5, 50, 500 nM; high values mean tight binding
Conditions: protein: recombinant; tags: SBP (GST cleaved off with PreScission; pGEX-GST-SBP)
How it was run: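 For each oligo, R gives binding as its mapped-read-normalized abundance after pulldown divided by its abundance in input. Bead-captured SBP-tagged TDP-43 (5, 50 or 500 nM) was incubated with 500 nM of an in vitro-transcribed 260-nt 3′ UTR oligo pool for 1 h at 4 °C in 25 mM Tris-HCl, 150 mM KCl, 3 mM MgCl2, BSA and SUPERase IN on streptavidin beads. Washed, biotin-eluted RNA was reverse transcribed, PCR-amplified and sequenced.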

TDP-43, sequence (Q13148 whole entry): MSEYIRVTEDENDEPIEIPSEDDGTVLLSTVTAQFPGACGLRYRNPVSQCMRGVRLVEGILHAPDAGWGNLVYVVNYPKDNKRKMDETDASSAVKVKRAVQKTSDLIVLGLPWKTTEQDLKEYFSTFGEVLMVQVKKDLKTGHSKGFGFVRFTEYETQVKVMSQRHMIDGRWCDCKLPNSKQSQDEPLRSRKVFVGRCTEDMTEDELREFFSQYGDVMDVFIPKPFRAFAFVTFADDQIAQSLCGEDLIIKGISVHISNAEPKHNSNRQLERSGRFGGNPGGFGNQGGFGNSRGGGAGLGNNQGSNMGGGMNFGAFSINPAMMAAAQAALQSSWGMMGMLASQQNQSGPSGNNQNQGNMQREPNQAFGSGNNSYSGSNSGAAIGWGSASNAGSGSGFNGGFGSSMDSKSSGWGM

| Binder | binding signal |
| --- | --- |
| B1 | 1.03 R (bound/input frequency ratio) |
| B2 | 1.56 R (bound/input frequency ratio) |
| B3 | 0.95 R (bound/input frequency ratio) |
| B4 | 0.757 R (bound/input frequency ratio) |
| B5 | 0.821 R (bound/input frequency ratio) |
| B6 | 0.833 R (bound/input frequency ratio) |
| B7 | 2.55 R (bound/input frequency ratio) |
| B8 | 0.194 R (bound/input frequency ratio) |
| B9 | 0.359 R (bound/input frequency ratio) |
| B10 | 0.163 R (bound/input frequency ratio) |
| B11 | 6.82 R (bound/input frequency ratio) |
| B12 | 2.29 R (bound/input frequency ratio) |
| B13 | 3.16 R (bound/input frequency ratio) |
| B14 | 5.72 R (bound/input frequency ratio) |
| B15 | 6.58 R (bound/input frequency ratio) |
| B16 | 3.29 R (bound/input frequency ratio) |
